Assay results from PubChem BioAssay (Tox21).
Results filed as inconclusive are left out. Activity calls are given as the source filed them. Unless noted, calls come from the whole dose curve; as a rule, active = well fitted curve in the direction sought with a large enough effect in the repeat runs; inconclusive = weak or mixed curves; inactive = no such curve, though single readings can be large; an effect the other way counts as inactive or inconclusive.

Assays:
[1] = target: Estrogen receptor (Homo sapiens) (UniProt P03372); assay: qHTS assay to identify small molecule antagonists of the estrogen receptor alpha (ER-alpha) signaling pathway using the BG1 cell line in the presence of 0.1 nM 17-beta-estradiol (AID 1259244); note: nearly all actives have a fitted effect of over 50% in size
Chain of Estrogen receptor (Homo sapiens) (P03372 whole entry, looked up): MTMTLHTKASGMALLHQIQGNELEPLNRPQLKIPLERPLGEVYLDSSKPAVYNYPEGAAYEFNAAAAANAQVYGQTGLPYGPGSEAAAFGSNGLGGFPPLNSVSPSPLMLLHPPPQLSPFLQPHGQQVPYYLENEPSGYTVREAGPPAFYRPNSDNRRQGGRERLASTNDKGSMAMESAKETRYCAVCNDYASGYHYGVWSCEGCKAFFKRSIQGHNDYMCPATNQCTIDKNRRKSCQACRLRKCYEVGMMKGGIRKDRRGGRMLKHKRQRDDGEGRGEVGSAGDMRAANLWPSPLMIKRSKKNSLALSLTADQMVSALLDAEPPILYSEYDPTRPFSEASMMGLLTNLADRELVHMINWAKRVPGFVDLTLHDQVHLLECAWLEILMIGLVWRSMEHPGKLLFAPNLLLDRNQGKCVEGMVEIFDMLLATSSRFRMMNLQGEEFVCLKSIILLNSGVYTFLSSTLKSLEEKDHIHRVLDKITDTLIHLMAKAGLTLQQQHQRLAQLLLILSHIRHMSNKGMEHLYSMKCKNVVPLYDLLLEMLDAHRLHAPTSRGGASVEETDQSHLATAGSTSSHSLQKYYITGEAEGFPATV
How it was run: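 Cells: VM7Luc4E2, endogenous ER-alpha, 4x ERE-luc stable. Pre-culture 5 d, phenol red-free, charcoal-stripped FBS. Plated 24 h, compound + E2 0.1 nM final, 22 h 37C/5% CO2. Readout ONE-Glo luminescence.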

[2] = qHTS assay to identify small molecule HDAC inhibitors (AID 1259364); note: top concentration of the series differs between compounds; nearly all actives have a fitted effect of over 45% in size
How it was run: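 Luminescence from a cell-permeant luminogenic class I/II HDAC substrate reports endogenous deacetylase activity in intact HCT-116 cells treated with compounds for 2 h.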

[3] = qHTS assay to identify small molecule HDAC inhibitors - cell viability counter screen (AID 1259365); note: series mostly up to about 92 µM; nearly all actives have a fitted effect of over 50% in size
How it was run: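 After overnight seeding at 1,500 cells per well, wild-type HCT-116 cultures took up compounds in DMSO for 2hr at 37 C. Viable cell content came from luminescence with CellTiter-Glo.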

[4] = qHTS assay to identify small molecule agonists of the sonic hedgehog signaling (Shh) pathway - cell viability counter screen (AID 1259366); note: nearly all actives have a fitted effect of over 50% in size
How it was run: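 Same-well cytotoxicity read. Gli1-Luc reporter 3T3 cells; compounds 24hr, 37C/5% CO2; CellTiter-Fluor fluorescence.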

[5] = qHTS assay to identify small molecule antagonists of the sonic hedgehog signaling (Shh) pathway - cell viability counter screen (AID 1259367); note: nearly all actives have a fitted effect of over 55% in size
How it was run: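 After a 4 hr settling period, 3T3 Gli1-Luc cells were treated with DMSO-dissolved chemicals and conditioned medium, kept 24 hr at 37C in 5% CO2, and assayed for viability by CellTiter-Fluor fluorescence following 1 hr reagent incubation.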

[6] = qHTS assay to identify small molecule agonists of the sonic hedgehog signaling (Shh) pathway (AID 1259368; calls by dose curve;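 note: NIH/3T3-derived 3T3Gli1-Luc cells carrying a stable Gli1-driven firefly luciferase reporter; series mostly up to about 92 µM; nearly all actives have a fitted effect of over 15% in size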)
How it was run: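 3T3Gli1-Luc (NIH/3T3 clone, stable Gli1-Luc); 4 hr pre-incubation, then cpd in DMSO 24 hr, 37 C/5% CO2; luciferase reagent 30 min RT; luminescence.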

[7] = qHTS assay to identify small molecule antagonists of the sonic hedgehog signaling (Shh) pathway (AID 1259369; calls by dose curve; note: nearly all actives have a fitted effect of over 45% in size)
How it was run: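 3T3Gli1-Luc, conditioned-medium-stimulated, 24hr cpd, 37C/5% CO2; Gli1-driven firefly Luc luminescence after 30min RT with luciferase reagent. Cells plated 4hr before cpd.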

[8] = qHTS assay to identify small molecule agonists of the androgen receptor (AR) signaling pathway in the presence of an antagonist - cell viability counter screen (AID 1259379);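 note: MDA-kb2 human breast cancer cells carrying an MMTV luciferase reporter; series mostly up to about 92 µM; nearly all actives have a fitted effect of over 25% in size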
How it was run: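 Cells: MDA-kb2 (MMTV-luc, AR and GR elements), 3,000/well, 5 hr settle. Added: nilutamide 3.0uM final, then compounds (15 conc.). Incubation: 16 hr, 37C, no CO2. Read-out: CellTiter-Fluor, 1 hr, fluorescence.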

[9] = qHTS assay to identify small molecule agonists of the estrogen receptor beta (ER-beta) signaling pathway - cell viability counter screen (AID 1259380); note: nearly all actives have a fitted effect of over 30% in size
How it was run: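 HEK293T ER-beta-UAS-bla; 2% CS-FBS; 6 hr pre-plate, 16 hr cpd at 37C/5% CO2; LiveBLAzer read first, then CellTiter-Glo 30 min RT, luminescence.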

[10] = target: Androgen receptor (Homo sapiens) (UniProt P10275); assay: qHTS assay to identify small molecule agonists of the androgen receptor (AR) signaling pathway in the presence of an antagonist (AID 1259381; calls by dose curve; note: nearly all actives have a fitted effect of over 15% in size)
Chain of Androgen receptor (Homo sapiens) (P10275 whole entry, looked up): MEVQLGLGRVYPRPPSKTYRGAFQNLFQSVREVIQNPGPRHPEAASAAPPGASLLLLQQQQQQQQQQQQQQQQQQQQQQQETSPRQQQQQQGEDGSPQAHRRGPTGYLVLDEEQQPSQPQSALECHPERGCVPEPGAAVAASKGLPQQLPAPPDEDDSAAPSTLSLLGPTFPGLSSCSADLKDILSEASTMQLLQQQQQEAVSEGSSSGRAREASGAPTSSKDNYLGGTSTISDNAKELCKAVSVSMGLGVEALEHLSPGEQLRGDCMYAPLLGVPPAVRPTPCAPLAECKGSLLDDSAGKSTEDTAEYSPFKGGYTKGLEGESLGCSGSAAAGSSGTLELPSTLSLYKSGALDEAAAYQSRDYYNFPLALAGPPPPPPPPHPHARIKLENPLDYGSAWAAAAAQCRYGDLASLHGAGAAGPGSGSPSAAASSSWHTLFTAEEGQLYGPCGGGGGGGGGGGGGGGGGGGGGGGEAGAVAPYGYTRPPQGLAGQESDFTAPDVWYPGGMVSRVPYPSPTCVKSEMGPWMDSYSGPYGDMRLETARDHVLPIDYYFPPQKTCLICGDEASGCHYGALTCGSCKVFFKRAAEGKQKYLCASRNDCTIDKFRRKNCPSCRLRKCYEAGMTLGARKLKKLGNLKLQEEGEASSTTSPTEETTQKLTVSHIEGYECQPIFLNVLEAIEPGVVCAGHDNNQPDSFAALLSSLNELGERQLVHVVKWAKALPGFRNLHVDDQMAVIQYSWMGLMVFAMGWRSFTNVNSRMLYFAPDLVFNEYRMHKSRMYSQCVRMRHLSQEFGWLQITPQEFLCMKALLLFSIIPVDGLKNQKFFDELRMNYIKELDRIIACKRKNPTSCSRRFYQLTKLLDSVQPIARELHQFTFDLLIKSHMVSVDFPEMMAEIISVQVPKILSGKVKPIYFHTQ
How it was run: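 MDA-kb2 cells, 3,000/well, rested 5hr at 37C/0% CO2 → nilutamide 3.0uM final or buffer → compounds, 15 conc. → 16hr at 37C → ONE-Glo, 30min RT → luminescence.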

[11] = target: Estrogen receptor (Homo sapiens) (UniProt P03372); assay: qHTS assay to identify small molecule agonists of the estrogen receptor alpha (ER-alpha) signaling pathway in the presence of an antagonist (AID 1259383; calls by dose curve; note: top concentration of the series differs between compounds; nearly all actives have a fitted effect of over 15% in size)
How it was run: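 VM7Luc4E2, endog. ER-alpha + 4×ERE-luc; charcoal-stripped FBS, phenol red-free, 5 d; 24hr plating; +10.0nM ICI-182,780 (final); cpds 15 conc, 22hr, 37C/5% CO2; ONE-Glo luminescence.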

[12] = qHTS assay to identify small molecule agonists or antagonists of the thyroid stimulating hormone receptor (TSHR) signaling pathway - wild type cell line counter screen (AID 1259384; calls by dose curve)
How it was run: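 Wild-type HEK293 cells were plated 18 h at 37 C/5% CO2, pin-dosed with compound plus Ro20-1724 medium, held 30 min at room temperature, then given cAMP-d2 and anti-cAMP-cryptate; fluorescence was read after 1 h. Fifteen concentrations, triplicate.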

[13] = target: Thyrotropin receptor (Homo sapiens) (UniProt P16473); assay: qHTS assay to identify small molecule antagonists of the thyroid stimulating hormone receptor (TSHR) signaling pathway (AID 1259385; calls by dose curve; note: nearly all actives have a fitted effect of over 20% in size)
Chain of Thyrotropin receptor (Homo sapiens) (P16473 whole entry, looked up): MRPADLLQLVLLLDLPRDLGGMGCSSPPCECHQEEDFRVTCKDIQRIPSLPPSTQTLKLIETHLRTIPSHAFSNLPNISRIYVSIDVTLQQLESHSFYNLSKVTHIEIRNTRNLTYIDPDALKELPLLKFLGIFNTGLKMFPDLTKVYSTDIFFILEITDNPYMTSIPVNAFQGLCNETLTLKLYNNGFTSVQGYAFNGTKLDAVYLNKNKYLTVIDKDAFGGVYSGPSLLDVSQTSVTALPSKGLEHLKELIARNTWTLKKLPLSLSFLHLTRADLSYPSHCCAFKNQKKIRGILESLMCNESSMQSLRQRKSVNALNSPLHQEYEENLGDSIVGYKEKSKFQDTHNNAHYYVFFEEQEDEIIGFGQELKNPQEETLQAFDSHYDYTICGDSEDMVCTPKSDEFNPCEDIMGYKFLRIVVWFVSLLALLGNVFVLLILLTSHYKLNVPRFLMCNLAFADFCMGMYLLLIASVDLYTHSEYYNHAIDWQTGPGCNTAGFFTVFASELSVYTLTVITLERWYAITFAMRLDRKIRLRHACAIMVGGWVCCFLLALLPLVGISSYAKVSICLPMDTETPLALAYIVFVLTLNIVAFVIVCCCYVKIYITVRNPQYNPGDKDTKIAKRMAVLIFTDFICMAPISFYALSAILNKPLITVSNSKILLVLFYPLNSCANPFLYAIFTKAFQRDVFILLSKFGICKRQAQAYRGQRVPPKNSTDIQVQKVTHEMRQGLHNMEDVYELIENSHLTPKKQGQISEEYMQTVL
How it was run: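 TSHR-HEK293 cells were plated and held 18 h at 37C/5% CO2, then given compound plus Ro20-1724 and stimulated with TSH at 1.5 ng/mL final. After 30 min at room temperature, cAMP was detected with cAMP-d2/anti-cAMP-cryptate (1 h) by fluorescence.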

[14] = qHTS assay to identify small molecule agonists of the estrogen receptor alpha (ER-alpha) signaling pathway in the presence of an antagonist - cell viability counter screen (AID 1259386);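 note: series mostly up to about 92 µM; cells exposed to compounds for 22 h at 37 °C before the viability read; nearly all actives have a fitted effect of over 30% in size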
How it was run: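 VM7Luc4E2, stripped-serum pre-culture 5 d; 24hr plating; +ICI-182,780 10.0nM final; cpds 15 conc, 22hr, 37C/5% CO2; CellTiter-Fluor added at 21hr, fluorescence 1hr later.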

[15] = target: Progesterone receptor (Homo sapiens) (UniProt P06401); assay: qHTS assay to identify small molecule agonists of the progesterone receptor (PR) signaling pathway (AID 1346784; calls by dose curve; note: nearly all actives have a fitted effect of over 30% in size)
Chain of Progesterone receptor (Homo sapiens) (P06401 whole entry, looked up): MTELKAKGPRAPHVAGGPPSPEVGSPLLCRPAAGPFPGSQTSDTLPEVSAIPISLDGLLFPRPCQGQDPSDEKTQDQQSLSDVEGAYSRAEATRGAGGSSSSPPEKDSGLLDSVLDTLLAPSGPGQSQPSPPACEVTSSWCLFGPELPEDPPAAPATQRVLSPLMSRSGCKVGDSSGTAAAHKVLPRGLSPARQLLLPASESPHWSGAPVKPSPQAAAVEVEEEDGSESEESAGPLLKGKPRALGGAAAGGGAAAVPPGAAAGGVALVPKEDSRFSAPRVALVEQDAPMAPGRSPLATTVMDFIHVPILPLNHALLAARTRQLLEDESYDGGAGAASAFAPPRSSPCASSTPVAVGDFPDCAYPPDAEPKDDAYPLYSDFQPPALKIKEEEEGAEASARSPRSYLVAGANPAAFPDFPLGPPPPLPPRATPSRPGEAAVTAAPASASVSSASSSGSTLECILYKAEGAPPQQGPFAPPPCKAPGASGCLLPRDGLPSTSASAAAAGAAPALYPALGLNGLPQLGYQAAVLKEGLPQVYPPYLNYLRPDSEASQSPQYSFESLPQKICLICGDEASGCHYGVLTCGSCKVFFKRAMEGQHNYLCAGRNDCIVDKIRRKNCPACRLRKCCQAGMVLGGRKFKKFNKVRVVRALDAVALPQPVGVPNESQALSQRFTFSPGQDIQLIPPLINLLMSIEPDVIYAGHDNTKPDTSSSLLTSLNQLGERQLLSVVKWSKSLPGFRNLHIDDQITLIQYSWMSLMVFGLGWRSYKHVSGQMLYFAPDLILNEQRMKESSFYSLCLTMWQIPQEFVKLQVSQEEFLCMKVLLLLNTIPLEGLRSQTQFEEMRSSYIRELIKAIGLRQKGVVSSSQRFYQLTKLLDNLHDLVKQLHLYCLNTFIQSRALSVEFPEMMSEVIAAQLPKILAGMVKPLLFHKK
How it was run: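 Compounds were tested for PR agonism in HEK 293T cells bearing a beta-lactamase gene under UAS control. Treatment lasted 16 hr at 37C; signal came from fluorescence of a FRET substrate.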

[16] = target: Progesterone receptor (Homo sapiens) (UniProt P06401); assay: qHTS assay to identify small molecule antagonists of the progesterone receptor (PR) signaling pathway (AID 1346795; active = well fitted inhibition curve with a large enough effect in the signal ratio in the repeat runs, not every such curve was filed as active; the % refers to the signal ratio)
How it was run: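 In HEK293T cells bearing the PR-UAS-bla reporter, compound effects on promegestone-driven (1 nM) beta-lactamase expression are assessed after 16 hr using a fluorescent FRET substrate incubated 2 hr at room temperature.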

[17] = target: Estrogen receptor beta (Homo sapiens) (UniProt Q92731); assay: qHTS assay to identify small molecule agonists of the estrogen receptor beta (ER-beta) signaling pathway (AID 1259377; active = well fitted activation curve with a large enough effect in the signal ratio in the repeat runs, not every such curve was filed as active; the % refers to the signal ratio)
Chain of Estrogen receptor beta (Homo sapiens) (Q92731 whole entry, looked up): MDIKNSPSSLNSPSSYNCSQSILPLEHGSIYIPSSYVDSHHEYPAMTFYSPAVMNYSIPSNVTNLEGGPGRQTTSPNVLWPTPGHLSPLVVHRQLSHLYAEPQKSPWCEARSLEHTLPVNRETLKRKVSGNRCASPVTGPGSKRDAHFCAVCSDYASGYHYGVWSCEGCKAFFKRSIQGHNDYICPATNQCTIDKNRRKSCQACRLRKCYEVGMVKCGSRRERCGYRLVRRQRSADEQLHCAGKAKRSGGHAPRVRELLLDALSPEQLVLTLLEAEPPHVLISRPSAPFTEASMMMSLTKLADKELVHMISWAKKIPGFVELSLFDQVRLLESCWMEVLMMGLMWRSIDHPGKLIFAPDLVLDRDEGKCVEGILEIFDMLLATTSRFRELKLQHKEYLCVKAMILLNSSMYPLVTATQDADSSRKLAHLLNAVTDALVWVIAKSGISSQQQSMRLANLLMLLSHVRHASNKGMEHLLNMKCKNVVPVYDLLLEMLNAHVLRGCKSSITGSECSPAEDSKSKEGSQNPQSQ
How it was run: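 Read-out: beta-lactamase FRET fluorescence. Cell line: ER-beta-UAS-bla HEK293T in 2% charcoal-stripped FBS. Exposure: 16 hr at 37C. Substrate step: 2 h at room temperature.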

[18] = target: Estrogen receptor beta (Homo sapiens) (UniProt Q92731); assay: qHTS assay to identify small molecule antagonists of the estrogen receptor beta (ER-beta) signaling pathway (AID 1259378; active = well fitted inhibition curve with a large enough effect in the signal ratio in the repeat runs, not every such curve was filed as active; the % refers to the signal ratio)
How it was run: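 ER-beta-UAS-bla HEK293T (GripTite) cells in 2% charcoal-stripped FBS medium were preincubated 6 hr at 37C, dosed with compound, then stimulated with 1 nM E2 (final) for 16 hr; beta-lactamase reporter read by B/G FRET fluorescence after 2 hr substrate loading.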

[19] = qHTS assay to identify small molecule antagonists of the estrogen receptor beta (ER-beta) signaling pathway - cell viability counter screen (AID 1259382); note: series mostly up to about 92 µM; nearly all actives have a fitted effect of over 55% in size
How it was run: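 Cells: ER-beta-UAS-bla HEK293T, 2,000/well, 2% CS-FBS, 6 hr settle. Cpd + E2 (1nM final), 16 hr, 37C/5% CO2. Bla FRET substrate 2 hr RT, then CellTiter-Glo 30 min RT, luminescence.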

Measured: Potency

CCCCN(C)C
inactive: [1] | [2] | [3] | [4] | [5] | [6] | [7] | [8] | [9] | [10] | [11] | [12] | [13] | [14] | [15] | [16]

CC(C)=CC1CC(C)CCO1 (configuration not stated)
inactive: [1] | [2] | [3] | [4] | [5] | [6] | [17] | [18] | [9] | [19] | [11] | [12] | [13] | [16]

C1CC(COCC2CO2)CCC1COCC1CO1 (configuration not stated)
inactive: [1] | [2] | [3] | [4] | [5] | [6] | [7] | [19] | [11] | [12] | [13] | [14]

CCCCCCCC(OC)OC
inactive: [1] | [2] | [3] | [4] | [5] | [6] | [7] | [8] | [9] | [10] | [11] | [12] | [14] | [15] | [16]

C/C=C/C(=O)C1=C(C)CCCC1(C)C
inactive: [1] | [2] | [3] | [4] | [5] | [6] | [17] | [18] | [8] | [9] | [10] | [19] | [11] | [12] | [13] | [14] | [15] | [16]

C=C(C)CCCC
inactive: [1] | [2] | [3] | [4] | [5] | [6] | [17] | [18] | [8] | [9] | [10] | [19] | [11] | [12] | [13] | [14] | [15] | [16]

CO[Si](CCCNCCNCCN)(OC)OC
inactive: [1] | [2] | [3] | [4] | [5] | [6] | [7] | [8] | [9] | [11] | [12] | [13] | [14] | [16]
